The whole screen tested about 68,000 compounds, of which about 2,700 (4%) showed an effect of 50% or more. Only a selection was taken, and strong results are over-represented in it overall.
test system: Plasmodium berghei; assay: Screen against P. berghei liver stage (PbLuc), transformed with Luciferase, at 2uM; assay type: functional, HepG2; conditions: tested at 2 uM

Row | SMILES | INHIBITION
1 | Cc1ccc(CN(Cc2[nH]cnc2C)C2CC(C)(C)NC(C)(C)C2)o1 | -13%
2 | Cn1ccc(NC(=O)CN2C[C@@H]3CC[C@H]2CN(Cc2ccccn2)C3)n1 | 52.98%
3 | Cc1ccc(N2CCC3(CCN(Cc4csc(C)n4)CC3)CC2)nn1 | 18.91%
4 | CN(C)C(C(=O)NCCn1cccc1)c1cccc(F)c1 (centres undefined) | 3.58%
5 | CCN(Cc1ncc(C(C)(C)C)o1)Cc1ccccc1C | -47.18%
6 | CCCn1ccnc1-c1nccn1CCC(N)=O | 43.44%
7 | Cc1ccc(CC(=O)N2CC[C@@H]3CN(CCN(C)C)CCO[C@@H]3C2)cc1 | 50.96%
8 | CCOCC(O)CN1CCN(C(=O)c2cc(F)cc(F)c2)CC1 (centres undefined) | -41.07%
9 | Cc1ccc(C(=O)N(Cc2ccc(F)cc2F)C2CC2)c(=O)[nH]1 | 20.76%
10 | CC(C)CN1C(=O)CO[C@@H]2CNC[C@H]21 | 70.31%
11 | COC(=O)c1cccc(C(=O)N(C)Cc2ccsc2)c1 | -21.49%
12 | CCc1csc(CCNC(=O)CC2CCN(C(C)C)CC2)n1 | -2.5%
13 | CCC1c2ccsc2CCN1C(=O)NCc1ccccn1 (centres undefined) | -77.99%
14 | COCCC1CN(Cc2cn(CCC(N)=O)c3ccccc23)CCO1 (centres undefined) | 26.22%
15 | COCCCN1CCC(C(=O)c2cc(F)ccc2F)CC1 | -6.4%
16 | O=C(C1CCOCC1)N1CCc2ncc(CN3CCCCC3)n2CC1 | 41.28%
17 | Cc1nc(C)c(CC(=O)N2C[C@@H](C(=O)O)[C@H](c3ccncc3)C2)s1 | 56.78%
18 | CC(=O)Nc1nc(C(=O)NCc2ccc(N3CCOC(C)C3)nc2)cs1 (centres undefined) | 13.36%
19 | CCC[C@@H]1CN(Cc2ccc(C(F)(F)F)nc2)C[C@H]1C(=O)O | 21.97%
20 | CCOCCC(=O)Nc1cccc(Cl)c1COC | 1.06%
21 | CCc1noc(C)c1C(=O)N1CCCN(Cc2csc(C)n2)CC1 | 16.84%
22 | Fc1cccc(CN2CCOC3(COCCN(CC4CC4)C3)C2)c1 (centres undefined) | 3.11%

Row | SMILES | INHIBITION
23 | N#Cc1ccc(SCCCO)c(F)c1 | -22.89%
24 | Cc1nc(CN(C)C(=O)c2ccc(Cn3cnnn3)cc2)cs1 | 21.57%
25 | Cc1nnc(CN(Cc2cccc(Br)c2)C2CC2)o1 | -21.25%
26 | CCN(CC1CCCN(CCc2cccc(OC)c2)C1)C(=O)CN(C)C (centres undefined) | -85.72%
27 | CSCC(C)(O)CNS(=O)(=O)c1ccc(Br)cc1 (centres undefined) | 9.27%
28 | COCCOc1ncccc1C(=O)Nc1ccc(-n2cncn2)c(F)c1 | 69.41%
29 | Cc1n[nH]c(C)c1CCC(=O)NCC1CCOc2ccccc2C1 (centres undefined) | 49.02%
30 | CC(C)(C)c1nc(CN2CCc3onc(-c4cccc(F)c4)c3C2)no1 | -7.68%
31 | O=C(NCCCN1CCCCC1)c1ccc(-n2ccc3ccccc32)s1 | 13.64%
32 | COc1ccc(C2=Nn3c(CCCN)nnc3-c3ccccc3C2)cc1 | 6.9%
33 | CCOC(=O)N1CCN(c2nc(CCN)nc3sc(C)c(C)c23)CC1 | 17.89%
34 | CNC(=O)COc1ccc(CNCc2c(C)nn(C)c2N(C)C)cc1 | -5.7%
35 | COc1ccc(N(C)C(=O)C2CN(C)CCO2)cc1Cl (centres undefined) | -18.04%
36 | c1cc(-c2nnc(C3CCCN(CC4CCCCC4)C3)o2)ccn1 (centres undefined) | 29.48%
37 | CN(C)C(=O)CN1C[C@H]2CC[C@@H](C1)N(Cc1ccccc1OCCO)C2 | 5.28%
38 | Cc1nc(CN2CCCC(N(C)c3ccc(C#N)cn3)C2)no1 (centres undefined) | -14.71%
39 | CN(C)c1cc(C(=O)NCC2(c3cccc(F)c3)CCOCC2)ccn1 | 15.38%
40 | Cc1nc(CN2CCC3(CC2)NC(=O)CC3c2ccccc2)cs1 (centres undefined) | 44.43%
41 | COc1cccc(CC2(CO)CCCN(c3nccs3)C2)c1 (centres undefined) | 14.21%
42 | CCOCC(=O)N1C[C@@H](O)[C@H](NC(C)=O)C1 | -24.98%
43 | Cc1nccc(C(=O)NC(CN2CCCC2=O)c2ccccc2)n1 (centres undefined) | -45.82%
44 | CCCC1COCCN1Cc1ccc(S(=O)(=O)NC)cc1 (centres undefined) | 30.96%

Row | SMILES | INHIBITION
45 | CC(C)(O)c1cc(CC2(NCC3CCCCC3)COC2)no1 | -24.31%
46 | CCOc1ccccc1CNC(=O)N1CCC(n2cncn2)CC1 | -111.08%
47 | Cn1ccc(C(=O)N2CCC(Cc3cccc4cccnc34)C2)n1 (centres undefined) | 9.79%
48 | CCS(=O)(=O)N1CCC2(CCN(Cc3ccc(C)o3)C2)C1 (centres undefined) | 9.53%
49 | COC(=O)C(C)(C)NC(=O)C1CC(=O)N(CC(F)(F)F)C1 (centres undefined) | 54.62%
50 | O=C1[C@H]2CN(C3CCOCC3)C[C@H]2CN1Cc1cccc(F)c1 | 66.67%
51 | CC(c1ccccn1)N(C)Cc1ccc(-n2ccnc2)cc1 (centres undefined) | 2.67%
52 | CCn1c(C)nnc1SCCNC(=O)c1cnc(N(C)C)nc1C | -41.73%
53 | CC(C)c1nnc(NC(=O)C2CSCN2C(=O)C2CCC2)s1 (centres undefined) | -52.32%
54 | Cc1ccc(C(C(=O)N(C)CCc2cn[nH]c2)N(C)C)cc1 (centres undefined) | 69.67%
55 | CCCN1CCC(c2nc3ccc(NCc4cccnc4)cn3n2)CC1 | 1.42%
56 | O=C(NCC1CC1)C1CN(C(=O)c2cccc(Cl)c2)CC12CCOCC2 (centres undefined) | 71.99%
57 | O=C(NC1CC1)[C@@H]1CCO[C@@H]2CCN(C3CCCC3)C[C@H]21 | -0.18%
58 | CN(C)CCCN1CC2(CCN(C(=O)C3(C)CCCCO3)CC2)OC1=O (centres undefined) | -64.97%
59 | N#Cc1cccc(NC(=O)C2CCCN2c2nccs2)c1 (centres undefined) | 6.77%
60 | CNC(=O)C1CCN(Cc2nc(-c3ccc(SC)cc3)oc2C)C1 (centres undefined) | 13.94%
61 | CCc1ocnc1C(=O)Nc1ccc2ccn(CCN(C)C)c2c1 | 53.19%
62 | OCC1CCCCN1Cc1cc(O)c2cccc(F)c2n1 (centres undefined) | 24.36%
63 | Cc1csc(N2CCN(C(=O)c3c(C)oc(C)c3C)CC2)n1 | 58.52%
64 | O=C(c1cncc(NCC2COc3ccccc3C2)n1)N1CCOCC1 (centres undefined) | 10.77%
65 | CCC[C@H]1CN(C(=O)CCn2ccccc2=O)C[C@@H]1NS(C)(=O)=O | 25.9%
66 | CC(C)(C)CN1CCC(c2nnc(Cn3ccnc3)n2C2CC2)CC1 | -13.72%

Row | SMILES | INHIBITION
67 | O=C(CSCC1CC1)N1CCCC2(CCC(=O)N(CC3CC3)C2)C1 (centres undefined) | 1.42%
68 | CCOCC(O)CN1CCN(C(=O)c2ccccc2F)CC1 (centres undefined) | 30.29%
69 | COCCN1CCC(CNC(=O)C2(c3cccc(C)c3)CC2)CC1 | 3.9%
70 | Fc1cccc(NCc2ncc[nH]2)c1 | 51.08%
71 | Cc1ccccc1C(CC(=O)NCC(N)=O)c1ccccc1 (centres undefined) | 57.59%
72 | CCC(CC)c1cc(CNC(=O)N2CCC(CO)CC2)on1 | -11.8%
73 | O=C(O)c1ccnc(-c2ccnc(COc3ccccc3Cl)n2)c1 | 17.2%
74 | Cc1ccccc1-c1noc(CNc2ccc(F)cc2OCCO)n1 | 20.77%
75 | COc1cccc(-n2nnc(C(=O)N3CCN(C)CC3C)c2C)c1 (centres undefined) | 89.42%
76 | COc1cccc(Cn2cc(N3C(=O)[C@H]4CCCC[C@H]4C3=O)cn2)c1 | -3.8%
77 | COc1ccccc1C1(CNc2ccc(C(=O)N(C)C)cn2)CC1 | 50.61%
78 | CN(C)C(=O)CCS(=O)(=O)Cc1cc(Cl)c2c(c1)OCCO2 | 48.21%
79 | CC(C)c1nc(C2CCCN2CC(=O)N2CCc3ccccc32)no1 (centres undefined) | 30.91%
80 | CC1(CCNC(=O)NCc2ccsc2)OCCO1 | 57.23%
81 | CC(C)(C)OC(=O)NCC1CCCCN1Cc1ccncc1 (centres undefined) | 54.29%
82 | O=C(CCC(F)(F)F)N1CCCC(c2ncc[nH]2)C1 (centres undefined) | -1.64%
83 | Nc1nccnc1C1CN(C(=O)c2ccnnc2)CCO1 (centres undefined) | 27.39%
84 | CNS(=O)(=O)c1cccc(C(C)NCc2ccccc2)c1 (centres undefined) | 12.75%
85 | NC(=O)C(NC(=O)CSCc1ccc(Cl)s1)c1ccccc1 (centres undefined) | 28.04%
86 | Cc1ccc(-c2nc(CN3CCC(C(=O)N(C)C)CC3)cs2)o1 | 27.91%
87 | O=C(c1cccc(CO)n1)N1CCCC1c1nc2cc(F)ccc2[nH]1 (centres undefined) | -20.6%
88 | COCC(O)CN1CCC(NC(=O)c2ccccc2Cl)CC1 (centres undefined) | -41.8%

Row | SMILES | INHIBITION
89 | CS(=O)(=O)CC1(CNc2ccc(C#N)c(C(F)(F)F)c2)CC1 | 39.25%
90 | c1cc(CN2CCOCC3(C2)CN(Cc2nccs2)CCO3)ccn1 (centres undefined) | 24.93%
91 | CN(C)C(CNCc1nc(-c2ccsc2)no1)c1cccs1 (centres undefined) | 58.14%
92 | CCCc1cc(CNC2CCN(c3nc(C)cc(C)n3)CC2)on1 | 58.59%
93 | CC(C)CNc1nccc(-c2cnc3sc(Cl)cn3c2=O)n1 | -24.85%
94 | Cc1ccc(C)c(OC(C)C(=O)Nc2cccnc2)c1 (centres undefined) | 1.42%
95 | Cn1cc(C(=O)NCc2cn3c(n2)CN(Cc2ccncc2)CC3)cn1 | 12.38%
96 | OCCN1CCN(Cc2coc(-c3cccc(F)c3)n2)CC1 | 45.83%
97 | CN(C)C(=O)N1CCC2(CCCN(Cc3cnn(C)c3)C2)C1 (centres undefined) | 40.67%
98 | CCn1c(CC2CCN(S(=O)(=O)Cc3ccccc3)CC2)nn(C)c1=O | 22.09%
99 | Cc1cc(CNC(=O)CC2CN(C(=O)OC(C)(C)C)C2)ccc1F | 21.97%
100 | CNC(=O)NC(=O)Cn1cc(-c2ccccc2)cn1 | 54.92%
101 | CC(C)(CN1CCC(Cc2cccc(C(=O)O)c2)C1)N1CCOCC1 (centres undefined) | -32.96%
102 | CC(=O)N1CC2(CCN(C(=O)c3ccc4c(c3)OCCO4)CC2)C1 | 65.54%
103 | CC(C)CCN1CCCC12Cc1ccccc1CNC2=O (centres undefined) | -6.64%
104 | Cc1ccccc1OC1CCN(CC(=O)Nc2ccn(C)n2)CC1 | 9.02%
105 | CCN1CC2(CCC1=O)CCN(Cc1cscn1)CC2 | 50.32%
106 | c1ccc(-c2cccc(-c3ccn(CCN4CCCCC4)n3)c2)nc1 | 63.1%
107 | COc1ccc(CNC(C)c2ccc3[nH]c(=O)[nH]c3c2)cc1 (centres undefined) | 3.9%
108 | COc1ccc(CC(=O)NC(C)c2nc3cccnc3n2C(C)C)cc1 (centres undefined) | -39.63%
109 | Cc1cn2nc(N3CCCC3CC(C)(C)C)sc2n1 (centres undefined) | 29.11%
